Out of some 5,500 compounds screened, about 2,000 (36%) were called active. Another 18% or so got no clear call; they are omitted. No stated cut-off is given here; in the data, active means normalized growth mostly below about 0.91 (no sharp cut-off); inconclusive means no clear call, values can overlap the other calls; inactive means mostly above about 0.92. The list shows a part of the results.
Test: chemical genetic growth profiling, strain panel (AID 1159580);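 further: tested at 20 µM; growth read once vehicle control cultures reached saturation at 30 °C; 1 = growth at the plate median or of vehicle wells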
Settings: growth OD

Measured: normalized growth

COc1cc(C(=O)O)c(O)c2c1OCO2
inactive: S. cerevisiae deletion strains, locus YAL013W, strain DEP1, stronger effect = lower value 1.01 | S. cerevisiae deletion strains, locus YBR021W, strain FUR4, stronger effect = lower value 0.999 | S. cerevisiae deletion strains, locus YBR229C, strain ROT2, stronger effect = lower value 0.999 | S. cerevisiae deletion strains, locus YCL029C, strain bik1, stronger effect = lower value 0.995 | S. cerevisiae deletion strains, locus YDL035C, strain GPR1, stronger effect = lower value 1.02 | S. cerevisiae deletion strains, locus YDL074C, strain BRE1, stronger effect = lower value 1.05 | S. cerevisiae deletion strains, locus YDL101C, strain DUN1, stronger effect = lower value 1.01 | S. cerevisiae deletion strains, locus YDL134C, strain PPH21, stronger effect = lower value 1.01 | S. cerevisiae deletion strains, locus YDL185W, strain tfp1, stronger effect = lower value 1 | S. cerevisiae deletion strains, locus YDL192W, strain arf1, stronger effect = lower value 1 | S. cerevisiae deletion strains, locus YDR101C, strain arx1, stronger effect = lower value 0.989 | S. cerevisiae deletion strains, locus YDR150W, strain NUM1, stronger effect = lower value 1.01 | S. cerevisiae deletion strains, locus YDR162C, strain NBP2, stronger effect = lower value 1.02 | S. cerevisiae deletion strains, locus YDR318W, strain mcm21, stronger effect = lower value 1 | S. cerevisiae deletion strains, locus YDR388W, stronger effect = lower value 1 | S. cerevisiae deletion strains, locus YDR502C, strain sam2, stronger effect = lower value 0.999 | S. cerevisiae deletion strains, locus YEL061C, strain CIN8, stronger effect = lower value 1 | S. cerevisiae deletion strains, locus YER110C, stronger effect = lower value 1 | S. cerevisiae deletion strains, locus YER155C, strain BEM2, stronger effect = lower value 1 | S. cerevisiae deletion strains, locus YER167W, strain BCK2, stronger effect = lower value 1.01 | S. cerevisiae deletion strains, locus YGL078C, strain dbp3, stronger effect = lower value 1.01 | S. cerevisiae deletion strains, locus YGL086W, strain mad1, stronger effect = lower value 1 | S. cerevisiae deletion strains, locus YGL248W, strain PDE1, stronger effect = lower value 1.01 | S. cerevisiae deletion strains, locus YGR078C, strain PAC10, stronger effect = lower value 1.03 | S. cerevisiae deletion strains, locus YGR135W, strain pre9, stronger effect = lower value 0.996 | S. cerevisiae deletion strains, locus YGR229C, strain SMI1, stronger effect = lower value 1.02 | S. cerevisiae deletion strains, locus YGR252W, strain gcn5, stronger effect = lower value 1.02 | S. cerevisiae deletion strains, locus YHR030C, strain SLT2, stronger effect = lower value 1.01 | S. cerevisiae deletion strains, locus YHR079C, strain IRE1 (second series), stronger effect = lower value 1 | S. cerevisiae deletion strains, locus YHR094C, strain hxt1, stronger effect = lower value 1 | S. cerevisiae deletion strains, locus YHR129C, strain ARP1, stronger effect = lower value 1.01 | S. cerevisiae deletion strains, locus YHR200W, strain rpn10, stronger effect = lower value 1.01 | S. cerevisiae deletion strains, locus YIL066C, strain RNR3, stronger effect = lower value 1.02 | S. cerevisiae deletion strains, locus YIL073C, strain SPO22, stronger effect = lower value 1.02 | S. cerevisiae deletion strains, locus YIL125W, strain kgd1, stronger effect = lower value 1 | S. cerevisiae deletion strains, locus YIR030C, strain dcg1, stronger effect = lower value 1 | S. cerevisiae deletion strains, locus YJL095W, strain BCK1, stronger effect = lower value 1.01 | S. cerevisiae deletion strains, locus YJL134W, strain LCB3, stronger effect = lower value 1 | S. cerevisiae deletion strains, locus YJL168C, strain set2, stronger effect = lower value 1 | S. cerevisiae deletion strains, locus YJL187C, strain SWE1 (second series), stronger effect = lower value 1.01 | S. cerevisiae deletion strains, locus YJR043C, strain POL32, stronger effect = lower value 1.02 | S. cerevisiae deletion strains, locus YJR075W, strain HOC1, stronger effect = lower value 1 | S. cerevisiae deletion strains, locus YKL009W, strain mrt4, stronger effect = lower value 1.01 | S. cerevisiae deletion strains, locus YKL068W, stronger effect = lower value 1.01 | S. cerevisiae deletion strains, locus YKL085W, strain MDH1 (second series), stronger effect = lower value 1 | S. cerevisiae deletion strains, locus YKL085W, strain MDH1, stronger effect = lower value 1 | S. cerevisiae deletion strains, locus YKL190W, strain CNB1, stronger effect = lower value 1.01 | S. cerevisiae deletion strains, locus YKR001C, strain vps1, stronger effect = lower value 1.01 | S. cerevisiae deletion strains, locus YLR039C, strain RIC1, stronger effect = lower value 1.04 | S. cerevisiae deletion strains, locus YLR058C, strain SHM2, stronger effect = lower value 1.01 | S. cerevisiae deletion strains, locus YLR102C, strain apc9, stronger effect = lower value 1 | S. cerevisiae deletion strains, locus YLR262C, strain YPT6, stronger effect = lower value 1.03 | S. cerevisiae deletion strains, locus YLR268W, strain sec22, stronger effect = lower value 1 | S. cerevisiae deletion strains, locus YLR330W, strain CHS5, stronger effect = lower value 1.01 | S. cerevisiae deletion strains, locus YLR342W, strain FKS1 (second series), stronger effect = lower value 1.01 | S. cerevisiae deletion strains, locus YLR371W, strain rom2, stronger effect = lower value 1.02 | S. cerevisiae deletion strains, locus YLR418C, strain cdc73, stronger effect = lower value 1 | S. cerevisiae deletion strains, locus YML016C, strain PPZ1, stronger effect = lower value 1.01 | S. cerevisiae deletion strains, locus YML032C, strain rad52, stronger effect = lower value 1.02 | S. cerevisiae deletion strains, locus YML124C, strain tub3, stronger effect = lower value 0.998 | S. cerevisiae deletion strains, locus YMR078C, strain ctf18, stronger effect = lower value 1 | S. cerevisiae deletion strains, locus YMR223W, strain ubp8, stronger effect = lower value 1.01 | S. cerevisiae deletion strains, locus YMR263W, strain SAP30, stronger effect = lower value 1.02 | S. cerevisiae deletion strains, locus YMR307W, strain GAS1, stronger effect = lower value 0.961 | S. cerevisiae deletion strains, locus YNL067W, strain RPL9B, stronger effect = lower value 1.01 | S. cerevisiae deletion strains, locus YNL128W, strain TEP1, stronger effect = lower value 1.02 | S. cerevisiae deletion strains, locus YNL153C, strain GIM3, stronger effect = lower value 1.02 | S. cerevisiae deletion strains, locus YNL233W, strain BNI4, stronger effect = lower value 1.01 | S. cerevisiae deletion strains, locus YNL250W, strain rad50, stronger effect = lower value 1.01 | S. cerevisiae deletion strains, locus YNL271C, strain bni1, stronger effect = lower value 1.01 | S. cerevisiae deletion strains, locus YNL298W, strain CLA4, stronger effect = lower value 1.01 | S. cerevisiae deletion strains, locus YNL307C, strain MCK1, stronger effect = lower value 1.01 | S. cerevisiae deletion strains, locus YNL322C, strain KRE1, stronger effect = lower value 1.01 | S. cerevisiae deletion strains, locus YNR052C, strain pop2, stronger effect = lower value 1.01 | S. cerevisiae deletion strains, locus YOL006C, strain TOP1, stronger effect = lower value 0.995 | S. cerevisiae deletion strains, locus YOL012C, strain htz1 1.11 | S. cerevisiae deletion strains, locus YOL147C, strain pex11, stronger effect = lower value 0.998 | S. cerevisiae deletion strains, locus YOR061W, strain CKA2, stronger effect = lower value 1.01 | S. cerevisiae deletion strains, locus YOR069W, strain VPS5, stronger effect = lower value 1.01 | S. cerevisiae deletion strains, locus YOR136W, strain idh2, stronger effect = lower value 1 | S. cerevisiae deletion strains, locus YOR144C, strain elg1, stronger effect = lower value 0.997 | S. cerevisiae deletion strains, locus YOR184W, strain ser1, stronger effect = lower value 1.01 | S. cerevisiae deletion strains, locus YOR316C, strain cot1, stronger effect = lower value 1.01 | S. cerevisiae deletion strains, locus YPL055C, strain LGE1, stronger effect = lower value 1.04 | S. cerevisiae deletion strains, locus YPL241C, strain CIN2, stronger effect = lower value 1.01 | S. cerevisiae deletion strains, locus YPR119W, strain clb2, stronger effect = lower value 0.997 | S. cerevisiae deletion strains, locus YPR141C, strain kar3, stronger effect = lower value 1.01 | S. cerevisiae deletion strains, locus YPR163C, strain tif3, stronger effect = lower value 1 | S. cerevisiae deletion strains, locus YPR167C, strain met16, stronger effect = lower value 1.01 | S. cerevisiae deletion strains, strain wtn01, stronger effect = lower value 0.982 | S. cerevisiae strains, strain wild type, stronger effect = lower value 1.02
